PubChem BioAssay AID1731 (National Center for Advancing Translational Sciences (NCATS), 2009)
Active and inactive are the calls of the source. Calls follow the shape of the dose curve; as a rule, active = well fitted curve in the direction sought with a large enough effect; inactive = no such curve, though single readings can be large or run the other way.

biological target: Epidermal growth factor receptor (Homo sapiens) (UniProt P00533); assay: Assay for Inhibitors of the ERK Signaling Pathway using a Homogeneous Screening Assay: EGFR Kinase Inhibition; details: homogeneous biochemical assay; series mostly up to 21.9 µM
Sequence (P00533 whole entry, looked up): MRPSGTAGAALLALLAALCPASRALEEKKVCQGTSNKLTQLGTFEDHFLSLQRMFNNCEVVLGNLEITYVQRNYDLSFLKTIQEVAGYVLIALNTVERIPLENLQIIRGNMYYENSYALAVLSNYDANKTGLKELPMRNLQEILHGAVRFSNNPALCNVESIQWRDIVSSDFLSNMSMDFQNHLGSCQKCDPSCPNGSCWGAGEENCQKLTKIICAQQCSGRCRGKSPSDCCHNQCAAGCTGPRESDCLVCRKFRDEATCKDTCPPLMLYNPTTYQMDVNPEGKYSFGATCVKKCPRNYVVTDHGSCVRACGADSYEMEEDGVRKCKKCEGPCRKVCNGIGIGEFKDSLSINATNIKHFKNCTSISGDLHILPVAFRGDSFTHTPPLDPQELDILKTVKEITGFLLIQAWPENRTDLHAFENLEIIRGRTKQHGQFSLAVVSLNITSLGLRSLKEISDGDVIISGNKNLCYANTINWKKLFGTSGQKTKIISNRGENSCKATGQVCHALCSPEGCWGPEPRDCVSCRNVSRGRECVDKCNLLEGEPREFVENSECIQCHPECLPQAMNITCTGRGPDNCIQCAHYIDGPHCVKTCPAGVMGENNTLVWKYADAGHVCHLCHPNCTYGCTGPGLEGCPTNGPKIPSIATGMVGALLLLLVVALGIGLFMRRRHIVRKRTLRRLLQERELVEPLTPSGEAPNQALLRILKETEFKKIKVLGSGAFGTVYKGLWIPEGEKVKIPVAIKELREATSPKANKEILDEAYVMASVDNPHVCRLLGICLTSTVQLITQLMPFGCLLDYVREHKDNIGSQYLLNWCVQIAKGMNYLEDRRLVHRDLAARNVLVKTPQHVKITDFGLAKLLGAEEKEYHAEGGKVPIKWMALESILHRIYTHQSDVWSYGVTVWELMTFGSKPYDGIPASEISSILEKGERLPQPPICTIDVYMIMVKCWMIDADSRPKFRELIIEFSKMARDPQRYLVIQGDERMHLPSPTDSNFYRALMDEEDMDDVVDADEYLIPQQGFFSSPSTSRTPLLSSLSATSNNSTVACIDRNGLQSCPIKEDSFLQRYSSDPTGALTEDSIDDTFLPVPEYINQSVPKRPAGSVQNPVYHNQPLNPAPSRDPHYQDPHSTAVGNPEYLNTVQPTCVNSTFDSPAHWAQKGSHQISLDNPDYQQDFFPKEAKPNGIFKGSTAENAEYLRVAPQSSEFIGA
Source text: qHTS Assay for Inhibitors of the ERK Signaling Pathway using a Homogeneous Screening Assay
NIH Chemical Genomics Center [NCGC]
NIH Molecular Libraries Screening Centers Network [MLSCN]
Assay Submitter (PI): Dr. Wei Zheng, NCGC/NIH
The Ras/extracellular-signal-regulated kinase (ERK) mitogen activated protein (MAP) kinase signaling pathway (ERK1/2 cascade) plays is a key role in transmitting signals from the cell surface to the nucleus (Nishida and Gotoh 1993; Chang and Karin, 2001). The cascade is initiated by the small G-protein Ras, which recruits Raf […], where activation occurs. Alternatively, this pathway can be activated by elevating intracellular cAMP.
Activation of the ERK pathway is essential in increased cell division and cell survival. Sustained and constitutive activation of the ERK pathway, however, has been linked to uncontrolled cell proliferation, increased cell survival, and tumor progression. Thus, the ERK has been as an attractive target for cancer chemotherapy in the past few years (Sebolt-Leopold and Herrera, 2004). Given its physiological and pathological importance, assessment of ERK phosphorylation has been broadly performed in both basic research and drug discovery. Most assays for the measurement of ERK phosphorylation use the antibody-based detection methods, such as western blot and ELISA. These assays require multiple reagent additions with cell wash steps and are not suitable for high-throughput screening.
The current cell-based ERK phosphorylation assay was performed using AlphaScreen platform. AlphaScreen is a two bead-based proximity-dependent chemical energy transfer luminescent assay platform. The assay reagents (ERK SureFire(TM) kit) were supplied from TGR BioSciences (Australia). In the presence of specific antibodies, phosphorylated ERK will bring "donor" and "acceptor" beads to a proximity range (<200 nm), and subsequently lead a chemical luminescent reaction upon exciting donor beads with 680 nm laser. To validate pathway hits from the cell-based assay, enzyme assays consisting of EGFR tyrosine kinase, Raf and MEK were used as a means of deciphering the enzymes of target for the prioritized group of compounds derived from the HEK-293 cell based assay. The compounds were tested against significant members of the ERK signaling pathway EGFR and EGFR mutants (EGFR L858R, EGFR T790M, and EGFR L858R T790M). In order to establish the specificity of the prioritized compounds for EGFR and EGFR mutants, the compounds were also assayed against other important ERK signaling pathway enzymes, c-RAF and MEK-1.
NCGC Assay Protocol Summary:
The HTRF kinase assay (components supplied as kit by Cisbio) was chosen for the EGFR and EGFR mutant enzyme assays that applied the time resolved fluorescence resonance energy transfer (TR-FRET) principle. A peptide substrate is labeled with a biotin that can bind to XL665 labeled streptavidin and the anti-phosphoresidue antibody is labeled with Eu+. Upon phosphorylation of the substrate, the antibody binds to phosphorylated substrate that enables TR-FRET detection in homogenous assay format.
An HTRF Kinease TK assay kit (Cisbio, Bedford, MA) was used to develop the EGFR and EGFR mutant assays (Harbert et al., 2008. Harbert C, Marshall J, Soh S, Steger K. Development of a HTRF Kinase Assay for Determination of Syk Activity. Current Chemical Genomics. 1: 20-26. 2008). EGFR and EGFR mutants were obtained from Invitrogen. […]

Q: Which outcome does the source give for `Cc1nc2c(=O)n(C)c(=O)nc-2n(C)n1` here?
A: Its outcome is “inactive”.

Q: Which outcome does the source give for `CN1CCN(c2cccc3c2C(=O)c2ccccc2C3=O)CC1` here?
A: Its outcome is “inactive”.

Q: Which outcome does the source give for `CCn1nc(-c2ccccc2)nc2c(=O)n(C)c(=O)nc1-2` here?
A: The outcome was “inactive”.

Q: How did the outcome turn out when `CCn1nc(-c2cccs2)nc2c(=O)n(C)c(=O)nc1-2` was run?
A: The outcome was “inactive”.

Q: How did the outcome turn out when `Cn1nc(-c2ccccc2)nc2c(=O)n(C)c(=O)nc1-2` was run?
A: Its outcome is “inactive”.
